Source: PubChem BioAssay (National Center for Advancing Translational Sciences (NCATS))
BAZ2B block: qHTS Assay for Inhibitors of BAZ2B; Bromodomain adjacent to zinc finger domain protein 2B (Homo sapiens), Q9UIF8; AID 504333, 2011; AlphaScreen BAZ2B-H3K14Ac peptide displacement; Potency, µM (series often up to 114 µM), inactives show at the highest dose activity change, negative = inhibition, usual class: inhibitors; 360,000 compounds, 4.4% hits; further: on the % scale 0 is the no-effect control and ±100 the full control effect; nearly all actives have a fitted effect of over 60% in size
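AlphaScreen displacement: compounds (up to 110uM) incubated 30 min at room temperature with a preformed 50 nM BAZ2B/50 nM biotinylated H3K14Ac peptide complex in PBS pH 7.4 with Tween-20. Donor and acceptor beads at 10 ug/mL final added, 20 min light-protected before reading.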
G9a inh: qHTS Assay for Inhibitors of Histone Lysine Methyltransferase G9a; 350,000 compounds, 8.8% hits; G9a H3K9 monomethylation, AlphaScreen, 2 h; Potency, µM (top dose mostly 102 µM), for inactives: at the top dose activity, negative = inhibition, usual class: inhibitors; AID 504332, 2011; further: on the % scale 0 is the no-effect control and ±100 the full control effect; nearly all actives have a fitted effect of over 75% in size
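Readings reflect AlphaScreen signal from monomethyl-H3K9 antibody detection. HMT at 20 nM; substrate b-H3K9 500 nM; cofactor SAM 20 uM; 2 h RT reaction; compounds tested as titrations in qHTS with 15 min preincubation.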
JMJD2A Tudor inh: qHTS Assay for Inhibitors of JMJD2A-Tudor Domain | AlphaScreen JMJD2A-Tudor / H3K4me3 peptide binding | Potency, µM (series often up to 114 µM), for the others: at the top dose activity change, negative = inhibition, usual class: inhibitors | 390,000 compounds, 4.4% hits; further: on the % scale 0 is the no-effect control and ±100 the full control effect; nearly all actives have a fitted effect of over 50% in size
Target sequence (O75164 whole entry, looked up, the tested form may be a part): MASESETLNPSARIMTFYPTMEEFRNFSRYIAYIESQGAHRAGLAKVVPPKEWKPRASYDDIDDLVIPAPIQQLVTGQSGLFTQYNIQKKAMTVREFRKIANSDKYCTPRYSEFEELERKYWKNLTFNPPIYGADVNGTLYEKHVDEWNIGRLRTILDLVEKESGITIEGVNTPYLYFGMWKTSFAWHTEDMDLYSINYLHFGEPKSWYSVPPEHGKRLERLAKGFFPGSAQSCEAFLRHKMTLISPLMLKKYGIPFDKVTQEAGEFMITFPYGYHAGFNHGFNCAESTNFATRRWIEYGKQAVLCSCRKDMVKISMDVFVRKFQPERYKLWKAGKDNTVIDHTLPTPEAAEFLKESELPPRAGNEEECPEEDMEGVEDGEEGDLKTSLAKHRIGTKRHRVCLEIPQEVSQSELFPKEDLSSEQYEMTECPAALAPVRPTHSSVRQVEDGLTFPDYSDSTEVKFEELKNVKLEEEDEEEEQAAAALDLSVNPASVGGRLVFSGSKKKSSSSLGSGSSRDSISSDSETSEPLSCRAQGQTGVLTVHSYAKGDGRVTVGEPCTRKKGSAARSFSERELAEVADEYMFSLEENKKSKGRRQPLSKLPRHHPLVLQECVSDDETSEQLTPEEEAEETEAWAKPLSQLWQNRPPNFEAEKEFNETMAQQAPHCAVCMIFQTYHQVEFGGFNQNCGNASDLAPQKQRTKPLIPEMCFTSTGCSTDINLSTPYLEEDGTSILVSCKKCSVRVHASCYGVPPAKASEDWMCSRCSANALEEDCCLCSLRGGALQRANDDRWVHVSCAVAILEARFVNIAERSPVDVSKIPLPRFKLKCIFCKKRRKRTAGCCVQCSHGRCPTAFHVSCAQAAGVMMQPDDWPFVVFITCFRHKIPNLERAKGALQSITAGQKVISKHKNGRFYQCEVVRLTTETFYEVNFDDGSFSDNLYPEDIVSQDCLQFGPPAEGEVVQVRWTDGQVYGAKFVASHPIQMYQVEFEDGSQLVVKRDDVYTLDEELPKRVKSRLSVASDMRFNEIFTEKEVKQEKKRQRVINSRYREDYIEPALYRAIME
Sfp inh: qHTS Assay for Inhibitors of Bacillus subtilis Sfp phosphopantetheinyl transferase (PPTase); Biochemical Sfp PPTase activity, qHTS; Potency, µM, without a hit: largest response in the series, negative = inhibition, hits mostly inhibitors; 310,000 compounds, 3.5% hits; 4'-phosphopantetheinyl transferase ffp (Bacillus subtilis), Q9F4F7;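 further: the enzyme is Sfp with the accession as filed and its product quenches rhodamine fluorescence; 0% = enzyme reaction without inhibitor and -100% = no enzyme wells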
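With Hepes-Na pH 7.6 buffer containing 10 mM MgCl2, Sfp (15 nM) modified BHQ-2-YbbR (12.5 uM) using rhodamine-CoA (5 uM). Two reads 30 minutes apart at 525/598 nm yielded each well's rate.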
HP1b binding inh: HTS for Inhibitors of HP1-beta Chromodomain Interactions with Methylated Histone Tails; Chromobox protein homolog 1 (Homo sapiens), P83916; AlphaScreen HP1-beta / biotin-H3K9me3 peptide binding; Potency, µM (titrated, usually from 114 µM), inactives show top-dose activity change, negative = inhibition, hits mostly inhibitors; 390,000 compounds, 0.56% hits; AID 540317, 2011; further: nearly all actives have a fitted effect of over 70% in size
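HP1-beta protein (50 nM final) preincubated 30 min at room temperature with biotinylated H3(1-18)K9me3 peptide (50 nM) in PBS pH 7.4, 0.01% Tween-20, then compound added for 30 min. AlphaScreen streptavidin donor/nickel chelate acceptor beads (10 ug/mL final), 30 min dark, luminescence read.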
PLK1 PBD block: qHTS for Inhibitors of PLK1-PDB (polo-like kinase 1 - polo-box domain): Primary Screen; Serine/threonine-protein kinase PLK1 (Homo sapiens), P53350; Potency, µM, without a hit: max response, negative = inhibition, hits mostly inhibitors; Plk1 PBD binding of FITC phosphopeptide, fluorescence polarization; 360,000 compounds, 2.8% hits; further: series mostly up to about 57 µM; on the % scale 0 is the no-effect control and ±100 the full control effect; nearly all actives have a fitted effect of over 65% in size
Active calls of the source: *; ? = inconclusive; . = no result given; [ ] = dose if it differs, or a comment. This is a sample that favours compounds with a hit; in the whole collection about 12% have one here. The call rests on the fitted dose curve; in most records, active means well fitted curve in the direction sought with a large enough effect; inconclusive means small, poorly fitted or top-dose-only effect, or another doubt; inactive means no such curve, though single readings can be large; an effect the other way counts as inactive or inconclusive. Potency means the concentration at half of the fitted maximal effect.

SMILES	BAZ2B block	G9a inh	JMJD2A Tudor inh	Sfp inh	HP1b binding inh	PLK1 PBD block
O=C(Oc1cccc(C(=S)N2CCOCC2)c1)c1cc([N+](=O)[O-])cc([N+](=O)[O-])c1	?	35µM*	?	0%	-18%	?
NC(=O)c1ccsc1NC(=O)COC(=O)/C=C/c1ccccc1	2%	-25%	-18%	.	-11%	-3%
COc1c(C=O)c(=O)[nH]c2c(OC)cccc12	.	.	.	-26%	.	.
COc1cc2nc(N(C)C)nc(N)c2cc1OC	-17%	45µM*	-18%	8%	15%	-3%
O=C(COC(=O)Cc1cccc(C(F)(F)F)c1)NCc1ccco1	50µM*	?	79µM*	.	?	?
O=C(O)Cc1ccc(NC(=O)c2ccc3c(c2)C(=O)N(Cc2ccco2)C3=O)cc1	-12%	?	35µM*	6%	-29%	?
C#CCN1C(=O)C(O)(CC(=O)/C=C/c2ccco2)c2ccccc21 (centres undefined)	?	50µM*	-35%	35µM*	17%	-7%
COc1ccc(-c2cc3nc(CCl)[nH]c(=O)c3s2)cc1	-38%	50µM*	?	-2%	25%[57 µM]	-9%
CCCCc1cc(=O)oc2cc(OCc3nn[nH]n3)ccc12	-1%	56µM*	-1%	-8%	18%	-1%
CCn1c(/C=C2/C(=O)N(C)c3ccccc32)nc2ccccc2c1=O	35µM*	50µM*	-28%[57.1 µM]	-29%	?	-6%
COc1ccccc1Cc1c(C2CCCCC2)nc2ccc(Br)cn12	.	.	.	.	.	-9%
Cc1ccc(Cn2c(C)c(CNC3CCCCC3)c(C(=O)O)c2C)cc1	-13%	10%[59 µM]	-11%	.	34%	.
COc1cc2c(cc1OC)CN(c1nc(CN3CCCC3)nc3sc(C)c(C)c13)CC2	79µM*	35µM*	?	?	0%	-9%
C=CCOC(=O)c1sc(NC(=O)c2ccc(OC)cc2)nc1C	-14%	-8%[12.7 µM]	-16%	-3%	14%	-1%
COC(=O)c1c(N)n(-c2cc(Cl)cc(Cl)c2)c2nc3ccccc3nc12	?	-8%[59 µM]	-12%	.	-8%	.
c1ccc(C2=Nn3c(nnc3-c3cccs3)SC2)cc1	-12%	-2%	-8%	27%	12%	-2%
Cc1ccc(CNC(=O)CC(C)CC2=NS(=O)(=O)c3ccccc3N2)cc1 (centres undefined)	0%	8%[59 µM]	-4%	.	19%	.
O=C(CSc1nnc(-c2ccc(Br)o2)n1Cc1ccccc1)c1ccccc1F	?	4.5µM*	?	35µM*	19%	-21%
CCc1ccc(-c2nc(CS(=O)CC(=O)NCc3ccccc3)c(C)o2)cc1 (centres undefined)	-15%	28µM*	-12%	-5%	23%	?
COc1ccc(CCNC(=O)C2=CCN(S(=O)(=O)c3ccc(F)cc3)CC2)cc1OC	-3%	?	-14%	1%	17%	-18%
Cc1cc(N)ccc1-n1c(C)ccc1C	-3%	14µM*	?	-9%	-23%	-5%
